Test results as given in paper PMC5540273 (PLoS ONE, 2017).
Values joined by “and” are separate entries in the source; they are usually repeats but may differ in a detail not shown here. Identical values can stand only once. Like-named read-outs stand apart in the source and are kept apart here.

Tests used:
FLT3 = details: concentration: 1 μM, replicates: in singlicate; n = 1
FLT4 = details: n = 1
FRK = details: concentration: 1 μM, replicates: in singlicate; n = 1
FYN = details: n = 1
GAK = details: n = 1
GCN2(Kin.Dom.2,S808G) = system: T1, GCN2(Kin.Dom.2,S808G); details: n = 1
T1 construct: gene EIF2AK4

GRK1 = details: concentration: 1 μM, replicates: in singlicate; n = 1
GRK2 = system: T2, GRK2; details: concentration: 1 μM, replicates: in singlicate; n = 1
T2 construct: gene ADRBK1

GRK3 = system: T3, GRK3; details: n = 1
T3 construct: gene ADRBK2

GRK4 = details: n = 1
GRK7 = details: concentration: 1 μM, replicates: in singlicate; n = 1
GSK3A = details: n = 1
GSK3B = details: n = 1
HASPIN = system: T4, HASPIN; details: concentration: 1 μM, replicates: in singlicate; n = 1
T4 construct: gene GSG2

HCK = details: concentration: 1 μM, replicates: in singlicate; n = 1
HIPK1 = details: concentration: 1 μM, replicates: in singlicate; n = 1
HIPK2 = details: concentration: 1 μM, replicates: in singlicate; n = 1
HIPK3 = details: n = 1
HIPK4 = details: n = 1
HPK1 = details: n = 1
[1] = concentration: 1 μM, replicates: in singlicate
[2] = concentration: 1 μM,replicates: in singlicate, 1 µM
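Further: KINOMEscan kinase panel screen.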

Compound: O=C1NC(=O)C(N2CCc3ccccc32)=C1c1ccccc1Cl [SB-373598]
- %Inh (FLT3): 2%
- %Inh (FLT4; [1]): 20%
- %Inh (FRK): 20%
- %Inh (FYN; [1]): 18%
- %Inh (GAK; [1]): 0%
- %Inh (GCN2(Kin.Dom.2,S808G); [1]): 4%
- %Inh (GRK1): 19%
- %Inh (GRK2): 0%
- %Inh (GRK3; [1]): 0%
- %Inh (GRK4; [1]): 24%
- %Inh (GRK7): 0%
- %Inh (GSK3A; [1]): 4%
- %Inh (GSK3B; 1 µM): 27%
- %Inh (HASPIN): 100%
- %Inh (HCK): 0%
- %Inh (HIPK1): 30%
- %Inh (HIPK2): 24%
- %Inh (HIPK3; [1]): 13%
- %Inh (HIPK4; [1]): 12%
- %Inh (HPK1; [1]): 0%

Compound: COc1cc(Nc2nccc(N3CCC(NC(=O)Nc4cc(C)ccc4C)C3)n2)cc(OC)c1OC (stereo not shown) [GSK1379762]
- %Inh (FLT3): 36%
- %Inh (FLT4; [1]): 14%
- %Inh (FRK): 8%
- %Inh (FYN; [1]): 0%
- %Inh (GAK; [1]): 28%
- %Inh (GCN2(Kin.Dom.2,S808G); [1]): 3%
- %Inh (GRK1): 0%
- %Inh (GRK2): 0%
- %Inh (GRK3; [1]): 10%
- %Inh (GRK4; [1]): 20%
- %Inh (GRK7): 0%
- %Inh (GSK3A; [1]): 0%
- %Inh (GSK3B; [1]): 11%
- %Inh (HASPIN): 0%
- %Inh (HCK): 0%
- %Inh (HIPK1): 0%
- %Inh (HIPK2): 0%
- %Inh (HIPK3; [1]): 13%
- %Inh (HIPK4; [1]): 0%
- %Inh (HPK1; [1]): 66%

Compound: O=C(Nc1ccccc1)Nc1cccc(Oc2ccc3nccn3n2)c1
- %Inh (FLT3): 4%
- %Inh (FLT4; [1]): 67%
- %Inh (FRK): 0%
- %Inh (FYN; [1]): 0%
- %Inh (GAK; [1]): 0%
- %Inh (GCN2(Kin.Dom.2,S808G); [1]): 14%
- %Inh (GRK1): 0%
- %Inh (GRK2): 0%
- %Inh (GRK3; [1]): 0%
- %Inh (GRK4; [1]): 23%
- %Inh (GRK7): 0%
- %Inh (GSK3A; [1]): 50%
- %Inh (GSK3B; [1]): 0%
- %Inh (HASPIN): 4%
- %Inh (HCK): 24%
- %Inh (HIPK1): 0%
- %Inh (HIPK2): 27%
- %Inh (HIPK3; [1]): 0%
- %Inh (HIPK4; [1]): 9%
- %Inh (HPK1; [1]): 33%

Compound: O=C(Nc1ccc2c(c1)OCO2)NC1CCN(c2ccnc(Nc3ccc(F)cc3)n2)C1 (stereo not shown) [GSK1379724]
- %Inh (FLT3): 0%
- %Inh (FLT4; [1]): 0%
- %Inh (FRK): 11%
- %Inh (FYN; [1]): 9%
- %Inh (GAK; [1]): 0%
- %Inh (GCN2(Kin.Dom.2,S808G); [1]): 6%
- %Inh (GRK1): 0%
- %Inh (GRK2): 0%
- %Inh (GRK3; [1]): 93.7%
- %Inh (GRK4; [1]): 0%
- %Inh (GRK7): 0%
- %Inh (GSK3A; [1]): 1%
- %Inh (GSK3B; [1]): 16%
- %Inh (HASPIN): 0%
- %Inh (HCK): 0%
- %Inh (HIPK1): 0%
- %Inh (HIPK2): 0%
- %Inh (HIPK3; [1]): 1%
- %Inh (HIPK4; [1]): 0%
- %Inh (HPK1; [1]): 45%

Compound: Cc1ccc(NC(=O)Nc2cc(C(C)(C)C)nn2-c2ccccc2)cc1 [GSK1014915]
- %Inh (FLT3): 98.6%
- %Inh (FLT4; [1]): 15%
- %Inh (FRK): 22%
- %Inh (FYN; [1]): 4%
- %Inh (GAK; [1]): 11%
- %Inh (GCN2(Kin.Dom.2,S808G); [1]): 9%
- %Inh (GRK1): 9%
- %Inh (GRK2): 0%
- %Inh (GRK3; [1]): 92.4%
- %Inh (GRK4; [1]): 7%
- %Inh (GRK7): 0%
- %Inh (GSK3A; [1]): 0%
- %Inh (GSK3B; [1]): 13%
- %Inh (HASPIN): 0%
- %Inh (HCK): 0%
- %Inh (HIPK1): 0%
- %Inh (HIPK2): 0%
- %Inh (HIPK3; [1]): 13%
- %Inh (HIPK4; [1]): 0%
- %Inh (HPK1; [1]): 25%

Compound: O=C(Nc1n[nH]c2nc(-c3nccs3)c(Br)cc12)C1CCCC1 [SB-742609]
- %Inh (FLT3): 44%
- %Inh (FLT4; [1]): 19%
- %Inh (FRK): 24%
- %Inh (FYN; [1]): 23%
- %Inh (GAK; [1]): 2%
- %Inh (GCN2(Kin.Dom.2,S808G); [1]): 5%
- %Inh (GRK1): 0%
- %Inh (GRK2): 0%
- %Inh (GRK3; [1]): 66%
- %Inh (GRK4; [1]): 11%
- %Inh (GRK7): 0%
- %Inh (GSK3A; [1]): 96.8%
- %Inh (GSK3B; 1 µM): 59%
- %Inh (HASPIN): 0%
- %Inh (HCK): 0%
- %Inh (HIPK1): 0%
- %Inh (HIPK2): 0%
- %Inh (HIPK3; [1]): 20%
- %Inh (HIPK4; [1]): 8%
- %Inh (HPK1; [1]): 33%

Compound: COC(=O)c1c(-c2ccccc2)c2cc(C(=O)O)ccc2c(=O)n1Cc1ccccc1
- %Inh (FLT3): 0%
- %Inh (FLT4; [1]): 0%
- %Inh (FRK): 48%
- %Inh (FYN; [1]): 0%
- %Inh (GAK; [1]): 0%
- %Inh (GCN2(Kin.Dom.2,S808G); [1]): 10%
- %Inh (GRK1): 0%
- %Inh (GRK2): 0%
- %Inh (GRK3; [1]): 3%
- %Inh (GRK4; [1]): 23%
- %Inh (GRK7): 0%
- %Inh (GSK3A; [1]): 0%
- %Inh (GSK3B; [1]): 0%
- %Inh (HASPIN): 31%
- %Inh (HCK): 0%
- %Inh (HIPK1): 14%
- %Inh (HIPK2): 0%
- %Inh (HIPK3; [1]): 0%
- %Inh (HIPK4; [1]): 0%
- %Inh (HPK1; [1]): 0%

Compound: O=C(Nc1n[nH]c2cc(-c3cccc(F)c3F)ccc12)C1CC1 [SB-733894]
- %Inh (FLT3): 0%
- %Inh (FLT4; [1]): 0%
- %Inh (FRK): 0%
- %Inh (FYN; [1]): 0%
- %Inh (GAK; [1]): 6%
- %Inh (GCN2(Kin.Dom.2,S808G); [1]): 0%
- %Inh (GRK1): 44%
- %Inh (GRK2): 0%
- %Inh (GRK3; [1]): 0%
- %Inh (GRK4; [1]): 0%
- %Inh (GRK7): 55%
- %Inh (GSK3A; [1]): 0%
- %Inh (GSK3B; [1]): 25%
- %Inh (HASPIN): 9%
- %Inh (HCK): 0%
- %Inh (HIPK1): 29%
- %Inh (HIPK2): 15%
- %Inh (HIPK3; [1]): 19%
- %Inh (HIPK4; [1]): 3%
- %Inh (HPK1; [1]): 0%

Compound: CSc1nn2c(=O)cc(N3CCOCC3)nc2n1Cc1cccc(C(F)(F)F)c1C [GSK2363608]
- %Inh (FLT3): 0%
- %Inh (FLT4; [2]): 18% and 0%
- %Inh (FRK): 0%
- %Inh (FYN; [2]): 46% and 15%
- %Inh (GAK; [2]): 100% and 0%
- %Inh (GCN2(Kin.Dom.2,S808G); [2]): 0% and 3%
- %Inh (GRK1): 0%
- %Inh (GRK2): 0%
- %Inh (GRK3; [2]): 0% and 20%
- %Inh (GRK4; [2]): 0% and 8%
- %Inh (GRK7): 0%
- %Inh (GSK3A; [2]): 26% and 9%
- %Inh (GSK3B; [2]): 12% and 25%
- %Inh (HASPIN): 0%
- %Inh (HCK): 0%
- %Inh (HIPK1): 0%
- %Inh (HIPK2): 0%
- %Inh (HIPK3; [2]): 11% and 15%
- %Inh (HIPK4; [2]): 0% and 18%
- %Inh (HPK1; [2]): 24% and 36%

Compound: COc1cccc(NC(=O)NC2CCN(c3ccnc(Nc4ccc(F)cc4)n3)C2)c1 (stereo not shown) [GSK1379721]
- %Inh (FLT3): 3%
- %Inh (FLT4; [1]): 0%
- %Inh (FRK): 0%
- %Inh (FYN; [1]): 25%
- %Inh (GAK; [1]): 3%
- %Inh (GCN2(Kin.Dom.2,S808G); [1]): 0%
- %Inh (GRK1): 0%
- %Inh (GRK2): 0%
- %Inh (GRK3; [1]): 18%
- %Inh (GRK4; [1]): 0%
- %Inh (GRK7): 0%
- %Inh (GSK3A; [1]): 21%
- %Inh (GSK3B; [1]): 10%
- %Inh (HASPIN): 0%
- %Inh (HCK): 0%
- %Inh (HIPK1): 0%
- %Inh (HIPK2): 0%
- %Inh (HIPK3; [1]): 7%
- %Inh (HIPK4; [1]): 0%
- %Inh (HPK1; [1]): 59%

Compound: Fc1cc(Cl)ccc1Nc1ccnc2cc(I)ccc12 [GW551191]
- %Inh (FLT3): 0%
- %Inh (FLT4; [1]): 3%
- %Inh (FRK): 20%
- %Inh (FYN; [1]): 25%
- %Inh (GAK; [1]): 82%
- %Inh (GCN2(Kin.Dom.2,S808G); [1]): 5%
- %Inh (GRK1): 0%
- %Inh (GRK2): 0%
- %Inh (GRK3; [1]): 32%
- %Inh (GRK4; [1]): 4%
- %Inh (GRK7): 0%
- %Inh (GSK3A; [1]): 26%
- %Inh (GSK3B; [1]): 3%
- %Inh (HASPIN): 0%
- %Inh (HCK): 0%
- %Inh (HIPK1): 0%
- %Inh (HIPK2): 0%
- %Inh (HIPK3; [1]): 0%
- %Inh (HIPK4; [1]): 0%
- %Inh (HPK1; [1]): 35%
